Results filed as inconclusive are left out. Calls of active or inactive are those of the source. Calls come from the whole dose curve; as a rule, active = well fitted activation curve with a large enough effect; inconclusive = small, poorly fitted or top-dose-only effect; inactive = flat fitted curve, though single readings scatter.
assay: qHTS Assay for NPC1 Promoter Activators: Initial hit validation from the primary screen; conditions: Huh7 NPC1 promoter-luciferase reporter, luminescence, 24 h; series mostly up to 46.1 µM; activity, positive = activation: at the top concentration;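 for activity, positive = activation: reporter driven by the mutant form of the NPC1 promoter; % of control where 0% means no effect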
Excerpt: NIH Chemical Genomics Center [NCGC] NIH Molecular Libraries Probe Production centers Network [MLPCN] MLPCN Grant: MH089375-01A1 Assay Submitter (PI): Yiannis A. Ioannou NCGC Assay Overview: Niemann Pick Type C (NPC) is a rare neurodegenerative lipidosis that is characterized by lipid storage in the endosomal/lysosomal system. Treatment modalities for this devastating disease are currently non-existent due to the severe obstacles associated with accessing the central nervous system with proteins or genes. The majority of mutations causing NPC disease are missense mutations that are distributed throughout the length of the NPC1 protein, with the most prevalent being the I1061T allele. Although NPC1 mutant proteins may be functional, they are typically trapped in the ER due to misfolding. […] We have developed and optimized a cell based luciferase reporter assay in 1536 well format for the identification of up-regulators of the mutant NPC1 promoter. This assay presents data on the validation of hits from the primary screen.
The NPC1 promoter is cloned in front of the luciferase reporter gene, therefore NPC promoter activation results in luciferase expression. Frozen stock of the NPC1 promoter transfected Huh7 cells were obtained from the laboratory of Dr. Yiannis Ioannou (The Mount Sinai School of Medicine, New York, NY). Cells were propagated and maintained at NCGC in medium containing RPMI-1640 supplemented with 10% FBS, 2mM L-glutamine, and 50ug/ml penicillin/streptomycin. Cells were harvested in and plated for assays in OP-MEM I reduced-serum medium supplemented with 10% FBS. The Amplite luciferase reporter gene assay kit was purchased from ABD Bioquest and prepared/stored according to manufacturers recommendations. qHTS Assay Setup: 1. Dispensed 5ul of Huh7 cells stably expressing NPC1-luciferase at a density of 1500 cells per well 1536-well plates. 2. Incubate cells at 37C, 5% CO2, and 95% humidity for 2 hours. 3. Transferred 23nl per well of compound in DMSO solution. 4. Incubated at 37C, 5% CO2, and 95% humidity for 24 hours. 5. Dispensed 3ul per well of Amplite reagent(ABD Bioquest) per well. 6. Incubate at ambient for 10 minutes. 7. Read using the luminescence protocol on the ViewLux plate reader (Perkin Elmer).
Potency is the fitted concentration of half-maximal effect.

| SMILES | activity, positive = activation | Potency |
| --- | --- | --- |
| Cc1ccc(NC(=O)c2ncc(Cl)c(Cl)c2Cl)cc1C | 5.4% (inactive) | – |
| CCOC(=O)CSc1nc2cc3c(cc2cc1C#N)OCO3 | – | 888 nM (active) |
| S=C1NCN(CCc2ccccc2)CN1Cc1ccccc1 | 1.9% (inactive) | – |
| COc1ccc(C)cc1N(C(=O)CNC(=O)c1ccco1)C(C(=O)NC1CCCC1)c1cccnc1 (stereo not given) | -7.29% (inactive) | – |
| Cc1c(C(O)CN2CCN(Cc3ccc4c(c3)OCO4)CC2)c2ccccc2n1C (stereo not given) | -7.59% (inactive) | – |
| CCOc1ccc(CNC(=O)C2CCCN(S(C)(=O)=O)C2)cc1OC (stereo not given) | 8.81% (inactive) | – |
| CCN(CC(=O)N(CC(C)C)c1c(N)n(CC(C)C)c(=O)[nH]c1=O)Cc1nc2ccccc2c(=O)[nH]1 | -0.302% (inactive) | – |
| Nc1ccc(C(=O)Nc2ccccc2N)cc1 | – | 15800 nM (active) |
| CC1CC(C)CN(CC(=O)N2CCOCC2)C1 (stereo not given) | 0.776% (inactive) | – |
| CCCCCCC(=O)Nc1ccc(C(=O)N/N=C/c2cccnc2)cc1 | 5.33% (inactive) | – |
| O=C(COc1ccccc1F)Nc1ccc(-c2nc3ccccc3s2)cc1 | – | 250 nM (active) |
| O=C(CN1C(=O)COc2ccc(Cl)cc21)NCC1CCCO1 (stereo not given) | -1.19% (inactive) | – |
| COCCn1c(SCc2ccc(C(=O)OC)o2)nc2cc(Cl)ccc2c1=O | -11% (inactive) | – |
| CCCC(C)NC(=O)c1ccc(OCc2ccc(Cl)cc2)c(OC)c1 (stereo not given) | 5.79% (inactive) | – |
| Brc1ccccc1-c1nnc(CSc2nnc3sc4ccccc4n23)o1 | 11.6% (inactive) | – |
| COc1ccc(-n2c(N)c(C(=O)NCc3ccco3)sc2=S)cc1 | -0.661% (inactive) | – |
| COc1ccc(NC(=O)CN(C)C(=O)c2ccc(=O)[nH]c2)cc1 | 0.198% (inactive) | – |
| Cc1csc(NC(=O)CSc2nnc(-c3ccncc3)o2)n1 | – | 15800 nM (active) |
| Cc1ccc(C(=O)NC2CCN(CC(=O)Nc3c(C)cc(C)cc3C)CC2)cc1 | -6.42% (inactive) | – |
| COc1ccc(-c2nnc(SCC(=O)/C(C#N)=C(\C)N)o2)cc1 | – | 223 nM (active) |

| SMILES | activity, positive = activation | Potency |
| --- | --- | --- |
| Cc1ccc(S(=O)(=O)N2CCN(c3cnn(C)c(=O)c3Cl)CC2)cc1 | -3.18% (inactive) | – |
| CCCCn1c(CCNC(=O)c2cccs2)nc2ccccc21 | -12.1% (inactive) | – |
| O=C(CCCC(=O)N(CC(=O)NC1CCCCC1)c1cccc(F)c1)Nc1ccccn1 | 5.64% (inactive) | – |
| COC(=O)CSc1nc2cc3c(cc2cc1C#N)OCO3 | – | 315 nM (active) |
| O=C(CCc1cccc(Cl)c1)NC1CCCN(Cc2ccccc2F)C1 (stereo not given) | -12.9% (inactive) | – |
| COc1cccc(C2Nc3ccccc3NC3=C2C(=O)CC(C)(C)C3)c1 (stereo not given) | 8.81% (inactive) | – |
| O=CN1CCN(C(=O)c2ccccc2Cl)CC1 | 4.57% (inactive) | – |
| Cc1ccccc1NC(=O)CSc1ccc(-c2cccnc2)nn1 | -0.999% (inactive) | – |
| Cc1ccc(NC(=O)c2cccc(N3C(=O)CCC3=O)c2)nc1 | 8.48% (inactive) | – |
| O=C(CSc1nnc(-c2ccccc2)o1)Nc1ccccc1F | – | 250 nM (active) |
| COc1ccccc1N(C(=O)c1snc(C(N)=O)c1N)C(C(=O)NC1CCCCC1)c1cccc(OC)c1OC (stereo not given) | -11.6% (inactive) | – |
| CC1CCCN(S(=O)(=O)c2ccc(C(=O)Nc3nnc(-c4ccncc4)o3)cc2)C1 (stereo not given) | -23.3% (inactive) | – |
| O=C(COC(=O)c1ccc(-c2nnc(-c3ccccc3)o2)cc1)c1ccccc1 | – | 396 nM (active) |
| O=S(=O)(c1cccs1)N1CCN(c2ncccn2)CC1 | -1.21% (inactive) | – |
| CCCN(CCC)CCCNC(=O)c1cc2cc3ccc(Cl)cc3nc2o1 | 6.51% (inactive) | – |
| COc1ccc(-c2csc(Nc3ncccn3)n2)cc1C | – | 250 nM (active) |
| CCN(Cc1nc2cc(Cl)ccc2c(=O)[nH]1)C(=O)C1CC(=O)N(c2cccc3ccccc23)C1 (stereo not given) | -2.69% (inactive) | – |
| Nc1c(N(CCO)C(=O)/C=C/c2ccco2)c(=O)[nH]c(=O)n1Cc1ccccc1 | -2.89% (inactive) | – |
| Cc1ccc(C)c(Nc2cc(C)nc3ncnn23)c1 | -7.93% (inactive) | – |
| CCN(CC)S(=O)(=O)c1ccc(NCc2ccccn2)nc1 | 4.73% (inactive) | – |

Reference: PubChem BioAssay AID493203 (National Center for Advancing Translational Sciences (NCATS), 2011)
